Structures are written as SMILES. Several values for one entry are separate records, joined by “and”; a condition that tells them apart may be missing. Equal values may be shown once. Inconclusive results are not listed. Activity calls are given as the source filed them.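 Rule for the calls, unless noted: active = mean z-score across replicates of 1.96 or higher in either the MELAS or the Rieske mutant cell line; inactive = the rest.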

The values that follow come from PubChem BioAssay.

The nature of assay [1]: viability loss in pontine glioma line – cell-based, SU-DIPG-XXV, MIPE5.0, CellTiter-Glo, qHTS, dose response (AID 1347065; cut-off not given, nearly all actives have AC50 up to about 26 µM;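 note: cells exposed to compound for 48 hours before ATP readout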). The note with it: CellTiter-Glo ATP luminescence.
Assay [2] is described as follows: JHH-DIPG-1 glioma cell viability, MIPE5.0 library, CellTiter-Glo luminescence, qHTS (AID 1347067; cut-off not given, nearly all actives have AC50 up to about 26 µM;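 note: cells exposed to compound for 48 hours before readout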). As to conditions: JHH-DIPG-1 glioma viability, CellTiter-Glo ATP luminescence. A general note: In ATP-based viability assays light output follows the ATP content of the culture.
The nature of assay [3]: sensitizers of A549 cells to miR-34 induction, primary screen, imaging, A549 dox-inducible miR-34, nuclei and caspase counts (AID 1347080;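 active = compounds whose cell count with miR-34 switched on is under 0.7 times the count with it off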). The note with it: A549 miR-34 inducible, Hoechst nuclei count, 48 h.
Assay [4] in a line: survival rescue of mitochondrial mutant cells in low glucose, primary screen, MELAS cybrids, Rieske KO mouse fibroblasts, CellTiter-Glo (AID 1508586).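 Note: z relative to plate mean and SD of compound and empty wells.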
The nature of assay [5]: SU-DIPG-XXV glioma cell viability, MIPE5.0 library, qHTS (AID 1347068; cut-off not given, nearly all actives have IC50 up to about 30 µM).
For assay [6], the target named is NAD(+) hydrolase SARM1 (Homo sapiens) (UniProt Q6SZW1). The assay can be described thus: SARM1 TIR NADase inhibitors, cell lysate, NAD-Glo luminescence (AID 1508614;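 active = compound whose remaining NAD level is above about 45 nM, limit read from the data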;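 note: higher remaining NAD means stronger inhibition of SARM1 NADase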). The note with it: SAM-TIR HEK293T lysate NADase, at 1 µM, stronger effect = higher value.
Assay [7] has as its target Mitogen-activated protein kinase 7 (Homo sapiens) (UniProt Q13164). Put plainly: ERK5 transactivation activators in reporter cells, primary screen, cell-based, HTS (AID 1508626;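 active = luciferase signal above three times the same-plate solvent-only control wells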;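 note: luciferase driven by Gal4-ERK5 fusion binding five Gal4 sites before minimal TATA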). The note with it: HeLa Gal4-ERK5 transactivation, 18 h, at 5 µM, stronger effect = higher value.
Assay [8] is described as follows: viability rescue of complex I mutant cybrids, primary screen, cell-based, galactose medium, ATP luminescence (AID 1645843;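 active = z-score of at least 1.8 in each of two replicates, scored against plate mean and spread of sample wells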;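 note: positive z means more ATP and so rescue of galactose-driven cybrid death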). As to conditions: complex I mutant cybrid cells, 72 h, stronger effect = higher value.
Assay [9] can be described thus: SU-DIPG-VI glioma cell viability, MIPE4.0 library, CellTiter-Glo luminescence, qHTS (AID 1347066; cut-off not given, nearly all actives have AC50 up to about 30 µM;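 note: cells exposed to compound for 48 hours before readout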). As to conditions: CellTiter-Glo ATP luminescence.
The nature of assay [10]: phospholipid biosynthesis inhibitors in animal cells, primary screen, cell-based, LOPAC library, screen 4 (AID 1347384; call rule not given here). As to conditions: phospholipid biosynthesis inhibition screen, at 10 µM.
Where [11] appears, read: stronger effect = lower value, cell number ratio, induced over uninduced.
Where [12] appears, read: measured here: relative caspase fold change +Dox/-Dox.
The mark [13] stands for this setting: measured here: total cells with miR-34 induction, stronger effect = lower value.
Where [14] appears, read: measured here: total cells without miR-34 induction.
[15] abbreviates: MELAS cybrid survival, CellTiter-Glo 48 h, stronger effect = higher value.
Setting [16] is: Rieske KO mouse fibroblast survival, CellTiter-Glo 72 h.

Sequence of NAD(+) hydrolase SARM1 (Homo sapiens) (Q6SZW1 whole entry, looked up, the tested form may be a part): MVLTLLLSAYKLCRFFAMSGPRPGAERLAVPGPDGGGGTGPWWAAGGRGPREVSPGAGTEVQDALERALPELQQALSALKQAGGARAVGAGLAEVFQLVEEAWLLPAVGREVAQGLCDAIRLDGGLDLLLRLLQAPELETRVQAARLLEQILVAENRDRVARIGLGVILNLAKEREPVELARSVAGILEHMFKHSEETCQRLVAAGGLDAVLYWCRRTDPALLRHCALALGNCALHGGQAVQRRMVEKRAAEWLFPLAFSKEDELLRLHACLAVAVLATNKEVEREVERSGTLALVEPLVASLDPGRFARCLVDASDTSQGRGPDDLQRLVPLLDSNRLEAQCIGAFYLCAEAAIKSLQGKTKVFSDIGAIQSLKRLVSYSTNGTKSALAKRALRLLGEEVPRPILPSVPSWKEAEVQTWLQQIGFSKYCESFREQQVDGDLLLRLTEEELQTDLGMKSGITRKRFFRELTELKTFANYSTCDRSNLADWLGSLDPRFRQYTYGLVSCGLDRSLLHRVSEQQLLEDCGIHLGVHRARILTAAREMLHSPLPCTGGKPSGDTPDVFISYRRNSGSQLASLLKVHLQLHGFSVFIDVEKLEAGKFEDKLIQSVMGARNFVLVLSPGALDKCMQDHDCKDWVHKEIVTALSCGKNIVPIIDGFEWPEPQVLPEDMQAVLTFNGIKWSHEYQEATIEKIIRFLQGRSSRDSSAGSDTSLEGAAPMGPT
Sequence of Mitogen-activated protein kinase 7 (Homo sapiens) (Q13164 whole entry, looked up, the tested form may be a part): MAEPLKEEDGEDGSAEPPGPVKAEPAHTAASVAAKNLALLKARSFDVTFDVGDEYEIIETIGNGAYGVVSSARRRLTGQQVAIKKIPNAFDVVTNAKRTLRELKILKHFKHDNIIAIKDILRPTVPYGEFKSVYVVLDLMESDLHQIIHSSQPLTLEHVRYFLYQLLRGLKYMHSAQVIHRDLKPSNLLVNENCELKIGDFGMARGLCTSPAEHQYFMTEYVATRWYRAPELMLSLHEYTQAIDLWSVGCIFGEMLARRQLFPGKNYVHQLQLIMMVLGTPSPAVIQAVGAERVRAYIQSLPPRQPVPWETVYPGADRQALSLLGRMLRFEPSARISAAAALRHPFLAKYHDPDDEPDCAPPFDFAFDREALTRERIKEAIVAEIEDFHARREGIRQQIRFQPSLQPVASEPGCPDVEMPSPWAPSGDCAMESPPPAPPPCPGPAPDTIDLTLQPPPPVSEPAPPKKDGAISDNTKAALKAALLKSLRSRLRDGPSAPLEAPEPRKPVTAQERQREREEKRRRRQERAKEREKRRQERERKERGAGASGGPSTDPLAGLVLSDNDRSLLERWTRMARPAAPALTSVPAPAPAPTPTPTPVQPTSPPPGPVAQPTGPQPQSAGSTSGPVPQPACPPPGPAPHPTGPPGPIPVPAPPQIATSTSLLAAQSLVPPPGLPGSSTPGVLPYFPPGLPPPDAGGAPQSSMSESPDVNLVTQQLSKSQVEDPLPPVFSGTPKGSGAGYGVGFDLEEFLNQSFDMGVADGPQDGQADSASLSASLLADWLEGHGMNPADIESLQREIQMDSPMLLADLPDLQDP

As for `CCCCc1ccc2nc(NC(=O)OC)[nH]c2c1`, the results for the half-maximal activity concentration (AC50) in assay [1] and in assay [2] were 118 nM (active) and 332 nM (active), respectively. The fold change in [3] (setting [11]) is 1.15 (inactive); in assay [3] (setting [12]), 0.509. The cell count is 1770 in assay [3] (setting [13]) and 1530 in assay [3] (setting [14]). Also, the z-score in assay [4] (setting [15]) was -2.16 (inactive); in assay [4] (setting [16]), 0.696.

For `CC(=O)N(O)CCCCCNC(=O)CCC(=O)N(O)CCCCCNC(=O)CCC(=O)N(O)CCCCCN`, the AC50 in assay [1] was 13200 nM (active). Moreover, the molecule was called inactive in assay [5]. Moreover, the fold change in assay [3] (setting [11]) is 0.985 (inactive) and 0.882 (inactive) and 0.874 (inactive); in assay [3] (setting [12]) it was 1.2 and 0.413 and 4.36. The cell count was 4610 and 9190 and 10300 in assay [3] (setting [13]); 4680 and 10400 and 11800 in assay [3] (setting [14]). Besides, the z-score in assay [4] (setting [15]) was -0.752 (inactive) and -0.803 (inactive); in assay [4] (setting [16]), -0.313 and -1.18; in assay [8], 0.76 (inactive). Besides, the remaining NAD in assay [6] was 10 nM (inactive). Also, the luciferase signal in [7] was 40 AU (inactive).

Regarding `CCC(=O)O[C@]1(C(=O)SCF)[C@H](C)C[C@H]2[C@@H]3C[C@H](F)C4=CC(=O)C=C[C@]4(C)[C@@]3(F)[C@@H](O)C[C@@]21C`, the molecule was called inactive in assay [9], in assay [2] and in assay [5]. Further, the fold change in assay [3] (setting [11]) is 0.882 (inactive) and 0.864 (inactive); in [3] (setting [12]) it was 0.631 and 0.861. Besides, the cell count is 6550 and 5840 in assay [3] (setting [13]); 7420 and 6760 in [3] (setting [14]). The z-score is 0.444 (inactive) in assay [4] (setting [15]), 0.72 in assay [4] (setting [16]) and 0.435 (inactive) in assay [8]. The remaining NAD in [6] was 10 nM (inactive).

For the molecule `C#CCN[C@@H]1CCc2ccccc21`, the result in [9], in assay [2] and in assay [5] was inactive. Moreover, the fold change in assay [3] (setting [11]) is 0.9 (inactive); in [3] (setting [12]), 0.614. Moreover, the cell count is 8560 in assay [3] (setting [13]) and 9500 in assay [3] (setting [14]). The z-score in assay [4] (setting [15]) was -0.17 (inactive); in assay [4] (setting [16]) it was 0.336. Also, in [6], the remaining NAD is 10 nM (inactive).

Regarding `O=C1CCc2cc(OCCCCc3nnnn3C3CCCCC3)ccc2N1`, the call in assay [1], in assay [2] and in assay [10] was inactive. The z-score was -0.457 (inactive) and 0.645 (inactive) in assay [4] (setting [15]); 0.52 and 0.278 in [4] (setting [16]); -1.27 (inactive) and -0.71 (inactive) in [8]. Moreover, in [6], the remaining NAD is 10 nM (inactive). In [7], the luciferase signal is 96 AU (inactive).

`C[C@H]1O[C@@H](n2cc(F)c(=O)[nH]c2=O)[C@H](O)[C@@H]1O`: the call in assay [9], in assay [2], in assay [5] and in [10] was inactive. For the same molecule, the fold change is 1.04 (inactive) and 0.788 (inactive) in assay [3] (setting [11]); 0.632 and 1.14 in [3] (setting [12]). Also, the cell count in assay [3] (setting [13]) is 3620 and 3400; in [3] (setting [14]), 3490 and 4310. Further, the z-score in [4] (setting [15]) is 0.0159 (inactive); in assay [4] (setting [16]), -0.832; in assay [8] it was 0.64 (inactive) and -0.08 (inactive). Also, in [6], the remaining NAD was 10 nM (inactive).

For `CNC[C@H](O)c1ccc(O)c(O)c1`, the call in assay [9], in assay [2], in [5] and in [10] was inactive. Further, the fold change in assay [3] (setting [11]) was 0.963 (inactive); in assay [3] (setting [12]) it was 1.01. Besides, the cell count in [3] (setting [13]) is 10100; in assay [3] (setting [14]), 10500. For the same molecule, the remaining NAD in [6] is 10 nM (inactive). Also, the luciferase signal in assay [7] was 24 AU (inactive). Besides, the z-score in assay [8] is -1.02 (inactive).

On to `CCCOc1ccc(C(=O)OCCN(CC)CC)cc1N`, for which the molecule was classed as inactive in [9], in [2] and in assay [5]. Further, the z-score in assay [4] (setting [15]) was 0.278 (inactive) and -0.171 (inactive) and -0.393 (inactive); in [4] (setting [16]), -0.35 and 0.529 and -1.27; in assay [8], 0.735 (inactive) and 0.01 (inactive). In addition, in [6], the remaining NAD is 10 nM (inactive). For the same molecule, the luciferase signal in assay [7] was 212 AU (inactive).

In the case of `Clc1ccc(C(c2ccccc2Cl)C(Cl)Cl)cc1` (configuration not stated), the half-maximal activity concentration (AC50) in [9] is 23500 nM (active); in assay [2] it was 20900 nM (active). Also, the fold change in assay [3] (setting [11]) was 1.02 (inactive) and 0.901 (inactive) and 0.92 (inactive); in assay [3] (setting [12]) it was 1.69 and 0.413 and 1.68. Also, the cell count was 9100 and 8310 and 10700 in assay [3] (setting [13]); 8890 and 9220 and 11600 in [3] (setting [14]). Moreover, the molecule was called inactive in assay [10]. Also, the z-score in [4] (setting [15]) was -0.255 (inactive) and -0.0992 (inactive); in assay [4] (setting [16]) it was 0.722 and 0.331; in [8], -1.24 (inactive). In addition, the remaining NAD in assay [6] is 10 nM (inactive). Further, the luciferase signal in assay [7] is 56 AU (inactive).

As to `O=c1[nH]c(=O)n([C@H]2C[C@H](O)[C@@H](CO)O2)cc1F`, the outcome in assay [1] and in assay [5] was inactive. The results for the fold change in [3] (setting [11]) and in assay [3] (setting [12]) were 1.03 (inactive) and 0.977, respectively. Besides, the figures for the cell count in assay [3] (setting [13]) and in [3] (setting [14]) were 4160 and 4020, respectively. The z-score in [4] (setting [15]) is -1.41 (inactive) and 0.996 (inactive); in [4] (setting [16]) it was 1.5 and -0.252; in assay [8], 1.93 (active). The remaining NAD in [6] is 10 nM (inactive). Further, in assay [7], the luciferase signal is 12 AU (inactive).

Consider `Cc1cc(C2CCCCC2)n(O)c(=O)c1`, for which the AC50 is 2350 nM (active) in assay [1] and 2630 nM (active) in assay [2]. Further, the z-score is 0.334 (inactive) and 0.408 (inactive) and 0.404 (inactive) in assay [4] (setting [15]); -0.762 and -0.715 and 0.148 in assay [4] (setting [16]). The remaining NAD in assay [6] is 10 nM (inactive). Besides, the luciferase signal in assay [7] was 52 AU (inactive).

`COc1ncnc(NS(=O)(=O)c2ccc(N)cc2)c1OC`: the molecule was called inactive in [9], in [2] and in assay [5]. Moreover, the fold change was 0.905 (inactive) and 0.917 (inactive) and 0.89 (inactive) in assay [3] (setting [11]); 0.874 and 2.12 and 1.28 in assay [3] (setting [12]). In addition, the cell count in assay [3] (setting [13]) is 9490 and 11800 and 9350; in assay [3] (setting [14]) it was 10500 and 12900. The z-score in assay [4] (setting [15]) was 0.681 (inactive) and -0.67 (inactive); in [4] (setting [16]) it was 0.678 and -1.38; in assay [8], -0.18 (inactive). In [6], the remaining NAD is 10 nM (inactive).

Regarding `CNC[C@H](O)[C@@H](O)[C@H](O)[C@H](O)CO`, the molecule was called inactive in [9], in assay [2] and in [5]. Moreover, the fold change is 0.909 (inactive) in assay [3] (setting [11]) and 1.1 in assay [3] (setting [12]). The cell count was 9480 in [3] (setting [13]) and 10400 in assay [3] (setting [14]). For the same molecule, the z-score is 0.108 (inactive) and -0.495 (inactive) in assay [4] (setting [15]); -0.764 and -1.1 in [4] (setting [16]); 0.835 (inactive) in [8]. Moreover, in assay [6], the remaining NAD was 10 nM (inactive).

With `O=C(NC(Cc1cc(=O)[nH]c2ccccc12)C(=O)O)c1ccc(Cl)cc1` (configuration not stated), the molecule was classed as inactive in [9], in [2] and in assay [5]. Moreover, the fold change was 0.898 (inactive) and 0.888 (inactive) in assay [3] (setting [11]); 0.965 and 1.15 in [3] (setting [12]). The cell count in assay [3] (setting [13]) was 8440 and 9630; in assay [3] (setting [14]), 9400 and 10800. Further, the z-score in assay [4] (setting [15]) was -0.219 (inactive) and -0.0914 (inactive) and 0.278 (inactive); in assay [4] (setting [16]) it was 0.648 and -0.845 and -0.0622; in assay [8], 0.47 (inactive). For the same molecule, the remaining NAD in assay [6] is 10 nM (inactive). Also, the luciferase signal in assay [7] was 40 AU (inactive).

Usually AC50 stands for the midpoint of the concentration-response curve, whichever way the signal moves.
